Data published in PubChem BioAssay (NCI).
This is part of a sample that, as a whole, favours compounds with a hit. Of some 79,000 tested, about 15% had one in any assay. Calls of active or inactive are those of the source. Rule as the data show it: active = growth inhibition above about 70%; inactive = the rest.

Experiments:
[1] = NCI Yeast Anticancer Drug Screen. Data for the rad52 strain (AID 147);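 also: 0% = growth of vehicle-treated control cultures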; conditions: S. cerevisiae rad52 mutant growth inhibition, stronger effect = higher value
In short: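 Inhibition of yeast growth, referenced to vehicle controls, was the measured output for a strain with defective DNA damage repair.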

[2] = NCI Yeast Anticancer Drug Screen. Data for the wt1 strain (AID 149);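 also: 0% = growth of vehicle-treated wt1 cultures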; conditions: S. cerevisiae wt1 strain (SPY 50644) growth inhibition, stronger effect = higher value
In short: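 Yeast wt1 strain exposed to compounds; growth inhibition measured relative to vehicle-treated controls.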

[3] = NCI Yeast Anticancer Drug Screen. Data for the rad50EPP+ strain (AID 151);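 also: 0% = growth of vehicle-treated control cultures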; conditions: S. cerevisiae rad50 mutant strain, stronger effect = higher value
In short: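 Genetically defined yeast (rad50EPP+, DNA damage repair alteration) is grown with compound, and inhibition of growth is expressed relative to vehicle-treated controls.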

[4] = NCI Yeast Anticancer Drug Screen. Data for the rad50 strain (AID 155);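 also: 0% = growth of vehicle-only cultures of the same strain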; conditions: S. cerevisiae rad50 strain growth inhibition, stronger effect = higher value
In short: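 Yeast carrying a defined DNA repair defect were exposed to test compounds, and growth was compared with vehicle-treated controls to give percent inhibition.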

[5] = NCI Yeast Anticancer Drug Screen. Data for the mec2-1 strain (AID 157); conditions: S. cerevisiae mec2-1 strain, stronger effect = higher value
In short: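 Each compound was tested on mec2-1 yeast, a strain altered in DNA damage repair or cell cycle control. Growth inhibition is reported relative to vehicle.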

[6] = NCI Yeast Anticancer Drug Screen. Data for the rad14 strain (AID 159);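 also: 0% = growth of vehicle-treated control cultures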; conditions: S. cerevisiae rad14 strain growth inhibition, stronger effect = higher value
In short: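 Yeast cells carrying a defined DNA-repair defect were exposed to compounds, and growth inhibition was calculated relative to vehicle-treated control cultures.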

[7] = NCI Yeast Anticancer Drug Screen. Data for the sgs1 mgt1 strain (AID 161);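 also: 0% = growth of cultures given vehicle only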; conditions: S. cerevisiae sgs1 mgt1 strain, stronger effect = higher value
In short: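 Genetically altered yeast, compound exposure, growth inhibition relative to vehicle.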

[8] = NCI Yeast Anticancer Drug Screen. Data for the CLN2oe strain (AID 163);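 also: 0% = growth of vehicle-only control cultures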; conditions: S. cerevisiae CLN2oe strain, stronger effect = higher value
In short: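 First, the altered yeast strain was treated with each compound; second, its growth was measured; finally, inhibition was derived by comparison with vehicle controls.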

[9] = NCI Yeast Anticancer Drug Screen. Data for the cln2 rad14 strain (AID 165);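 also: 0% = growth equal to vehicle treated cultures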; conditions: S. cerevisiae cln2 rad14 strain, stronger effect = higher value
In short: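 Test compounds were added to cln2 rad14 yeast cultures; inhibition of growth was then determined by comparison with vehicle treatment.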

[10] = NCI Yeast Anticancer Drug Screen. Data for the bub3 strain (AID 167); conditions: S. cerevisiae bub3 mutant strain, stronger effect = higher value
In short: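 Compounds were applied to a genetically altered yeast strain carrying a cell-cycle control defect. Growth inhibition was scored against vehicle-treated controls.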

[11] = NCI Yeast Anticancer Drug Screen. Data for the wt2 strain (AID 169);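 also: 0% = growth of vehicle-treated yeast cultures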; conditions: S. cerevisiae wt2 strain growth inhibition, stronger effect = higher value
In short: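 The panel's yeast strains carry defined changes in DNA repair or cell cycle genes. Each strain is grown with compound, and growth loss is scored relative to vehicle.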

[12] = NCI Yeast Anticancer Drug Screen. Data for the mlh1 strain (AID 171);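 also: 0% = growth of vehicle-treated control cultures of the same strain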; conditions: S. cerevisiae mlh1 strain growth inhibition, stronger effect = higher value
In short: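 Inhibition values reflect reduced yeast growth in the presence of compound, referenced to vehicle controls, using a strain chosen for its alteration in DNA repair or cell cycle control.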

[13] = NCI Yeast Anticancer Drug Screen. Data for the sgs1 strain (AID 173);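 also: 0% = growth of vehicle-only control cultures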; conditions: S. cerevisiae sgs1 mutant, stronger effect = higher value
In short: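 Vehicle-treated cultures served as reference for growth inhibition of a yeast strain altered in DNA damage repair or cell cycle control after compound exposure.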

[14] = NCI Yeast Anticancer Drug Screen. Data for the mlh1 rad18 strain (AID 175); conditions: S. cerevisiae mlh1 rad18 strain growth inhibition, stronger effect = higher value
In short: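 Inhibition values reflect reduced growth of mutant yeast versus vehicle-treated controls following compound exposure; the mutations affect DNA damage repair.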

[15] = NCI Yeast Anticancer Drug Screen. Data for the rad18 strain (AID 177); conditions: S. cerevisiae rad18 mutant growth inhibition, stronger effect = higher value
In short: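 Steps: expose repair-mutant yeast to compound; measure growth; express as inhibition relative to vehicle control.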

[16] = at 5.0 µM (retest, dose inferred, filed as 0.5)
[17] = at 50.0 µM (retest, dose inferred, filed as 5.0)

Measured: growth inhibition

COC(=O)CSc1nnc(CSc2ccc(Cl)cc2)n1-c1ccccc1
inactive: [1]; at 1.2 µM 1% | [1]; at 3.7 µM 3% | [1]; at 11.0 µM 5% | [1]; at 33.0 µM 12% | [1]; at 100.0 µM 5% | [2]; at 1.2 µM -1% | [2]; at 3.7 µM -2% | [2]; at 11.0 µM -3% | [2]; at 33.0 µM 0% | [2]; at 100.0 µM 2% | [3]; at 1.2 µM -2% | [3]; at 3.7 µM 0% | [3]; at 11.0 µM -2% | [3]; at 33.0 µM -5% | [3]; at 100.0 µM -11% | [4]; at 1.2 µM 2% | [4]; at 3.7 µM 4% | [4]; [16] -16% | [4]; at 11.0 µM 9% | [4]; at 33.0 µM 15% | [4]; [17] 15% | [4]; at 50.0 µM 6.25% | [4]; at 100.0 µM 12% | [5]; at 1.2 µM -3% | [5]; at 3.7 µM -1% | [5]; [16] -9% | [5]; at 11.0 µM 3% | [5]; at 33.0 µM 10% | [5]; [17] 18% | [5]; at 50.0 µM 16.9% | [5]; at 100.0 µM 12% | [6]; at 1.2 µM 0% | [6]; at 3.7 µM 2% | [6]; at 11.0 µM 10% | [6]; at 33.0 µM 15% | [6]; at 100.0 µM 13% | [7]; [16] -11% | [7]; [17] 68% | [7]; at 50.0 µM 58.5% | [8]; at 1.2 µM -2% | [8]; at 3.7 µM 6% | [8]; at 11.0 µM 14% | [8]; at 33.0 µM 19% | [8]; at 100.0 µM 19% | [9]; [16] -6% | [9]; [17] 43% | [9]; at 50.0 µM 44% | [10]; at 1.2 µM -1% | [10]; at 3.7 µM 6% | [10]; [16] 7% | [10]; at 11.0 µM 22% | [10]; at 33.0 µM 46% | [10]; at 100.0 µM 57% | [11]; at 1.2 µM -1% | [11]; at 3.7 µM 1% | [11]; at 11.0 µM -1% | [11]; at 33.0 µM 1% | [11]; at 100.0 µM 4% | [12]; at 1.2 µM -1% | [12]; at 3.7 µM -1% | [12]; at 11.0 µM 2% | [12]; at 33.0 µM 9% | [12]; at 100.0 µM 14% | [13]; at 1.2 µM -2% | [13]; at 3.7 µM -3% | [13]; at 11.0 µM 2% | [13]; at 33.0 µM 13% | [13]; at 100.0 µM 15% | [14]; [16] -11% | [14]; [17] 32% | [14]; at 50.0 µM 7% | [15]; at 1.2 µM -1% | [15]; at 3.7 µM 2% | [15]; at 11.0 µM 4% | [15]; at 33.0 µM 8% | [15]; at 100.0 µM 9%
active: [10]; [17] 75% | [10]; at 50.0 µM 74.5%

CCCc1[nH]nc(C(N)=O)c1N=NN(C)C
active: [1]; at 33.0 µM 90% | [1]; at 100.0 µM 96% | [3]; at 33.0 µM 82% | [3]; at 100.0 µM 95% | [4]; at 33.0 µM 83% | [4]; [17] 81% | [4]; at 50.0 µM 94.8% | [4]; at 100.0 µM 94% | [13]; at 100.0 µM 85% | [14]; at 50.0 µM 73.5% | [15]; at 33.0 µM 83% | [15]; at 100.0 µM 94%
inactive: [1]; at 1.2 µM 2% | [1]; at 3.7 µM 12% | [1]; at 11.0 µM 37% | [2]; at 1.2 µM -6% | [2]; at 3.7 µM -4% | [2]; at 11.0 µM -7% | [2]; at 33.0 µM -4% | [2]; at 100.0 µM 5% | [3]; at 1.2 µM 2% | [3]; at 3.7 µM 16% | [3]; at 11.0 µM 43% | [4]; at 1.2 µM 3% | [4]; at 3.7 µM 4% | [4]; [16] -108% | [4]; at 11.0 µM 31% | [5]; at 1.2 µM 1% | [5]; at 3.7 µM -1% | [5]; [16] -44% | [5]; at 11.0 µM -14% | [5]; at 33.0 µM 11% | [5]; [17] -15% | [5]; at 50.0 µM 14.1% | [5]; at 100.0 µM 63% | [6]; at 1.2 µM 0% | [6]; at 3.7 µM -1% | [6]; at 11.0 µM 5% | [6]; at 33.0 µM 11% | [6]; at 100.0 µM 30% | [7]; [16] -55% | [7]; [17] 18% | [7]; at 50.0 µM 44.1% | [8]; at 1.2 µM -3% | [8]; at 3.7 µM -3% | [8]; at 11.0 µM 2% | [8]; at 33.0 µM -3% | [8]; at 100.0 µM 5% | [9]; [16] -59% | [9]; [17] -48% | [9]; at 50.0 µM 13.4% | [10]; at 1.2 µM -13% | [10]; at 3.7 µM -9% | [10]; [16] -60% | [10]; at 11.0 µM -5% | [10]; at 33.0 µM -6% | [10]; [17] -73% | [10]; at 50.0 µM -0.25% | [10]; at 100.0 µM 4% | [11]; at 1.2 µM -1% | [11]; at 3.7 µM 0% | [11]; at 11.0 µM -1% | [11]; at 33.0 µM 3% | [11]; at 100.0 µM 10% | [12]; at 1.2 µM 7% | [12]; at 3.7 µM -5% | [12]; at 11.0 µM -2% | [12]; at 33.0 µM 0% | [12]; at 100.0 µM 11% | [13]; at 1.2 µM 0% | [13]; at 3.7 µM -3% | [13]; at 11.0 µM 24% | [13]; at 33.0 µM 56% | [14]; [16] -120% | [14]; [17] 13% | [15]; at 1.2 µM -2% | [15]; at 3.7 µM 6% | [15]; at 11.0 µM 32%
